S1P2 antag: S1P2 (human) receptor antagonism; O95136; inhibition, % at 5 µM; actives 0.21% (n = 97,000); cell-based S1P2 antagonist assay, inhibition at 5 uM; AID 736; in the data active means inhibition above about 45%;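 further: CRE beta-lactamase reporter cells expressing human S1P2 stimulated with S1P; 0% = agonist at EC80 alone and 100% = agonist plus reference antagonist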
Target sequence (O95136 whole entry, looked up): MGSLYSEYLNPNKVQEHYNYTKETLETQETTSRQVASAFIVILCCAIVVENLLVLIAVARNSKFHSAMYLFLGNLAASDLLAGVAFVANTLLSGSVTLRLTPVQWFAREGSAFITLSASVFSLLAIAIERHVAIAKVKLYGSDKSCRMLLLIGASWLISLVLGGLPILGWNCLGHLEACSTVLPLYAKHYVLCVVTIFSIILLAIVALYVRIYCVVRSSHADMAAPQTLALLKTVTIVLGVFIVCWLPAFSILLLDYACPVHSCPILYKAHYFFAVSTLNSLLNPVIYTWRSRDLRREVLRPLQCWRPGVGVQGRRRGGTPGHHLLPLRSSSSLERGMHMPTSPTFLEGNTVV
GALR2 agonist: agonists of human galanin receptor 2 (GALR2) | actives 0.48% (n = 140,000) | O43603 | GALR2-expressing cells, agonist activation read-out | activation, % (test concentration not listed); in the data active means activation above about 5%, passing the limit was not always enough;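 further: 0% = vehicle buffer wells and 100% = reference agonist at full effect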
GALR2 blocker: GALR2 (human) receptor antagonism; AID 828; actives 0.39% (n = 140,000); O43603; GALR2-expressing cells, antagonist mode; inhibition, % at 4 µM; in the data active means inhibition above about 27%;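 further: cells stimulated with galanin 1-16 at roughly its EC80; 0% = agonist challenge control and 100% = basal control without agonist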
S1P2 agonist: activates the human S1P2 receptor. S1P2-expressing cell line, agonist reporter read-out. activation, % at 4.5 µM. actives 0.46% (n = 97,000). AID 729; in the data active means activation above about 16%;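 further: 0% = vehicle low control and 100% = maximal reference agonist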
MT1-MMP txn act: MT1-MMP promoter transcription activation; HT1080 MT1-MMP promoter luciferase reporter, luminescence, overnight; stronger effect = higher value; activation factor at 10 µM; actives 0.16% (n = 86,000);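 active means activation factor of at least 2 for MT1-MMP transcription at 10 µM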
Smad3 inh: Smad3 (human) transcription factor binding inhibition; inhibition, % at 25 µM; actives 0.29% (n = 88,000); AID 630; P84022; TR-FRET Smad3/Dy647-FoxH1 peptide binding, europium anti-His;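 active means compounds that reduce the energy-transfer binding signal between the protein and its labelled peptide by more than half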;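 further: 0% = Smad3 plus labelled peptide maximal FRET and 100% = peptide-only background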
* marks the source's active call; other numbers are inactive results; . = no result shown; [ ] = dose if it differs, or a comment. This is a sample that favours compounds with a hit; in the whole collection about 1.4% have one here.

SMILES	S1P2 antag	GALR2 agonist	GALR2 blocker	S1P2 agonist	MT1-MMP txn act	Smad3 inh
CS[C@@H](CC(=O)O)C(=O)O	.	.	.	.	.	-1
Cc1cccc(NC(=O)Nc2ccc(C#N)cc2)n1	.	-3	38*	.	.	-4
CCN(CC)c1ccc2cc(-c3nnc(-c4ccccc4)o3)c(=O)oc2c1	-10	1	1	-2	2*	-5
N#CNC(=Nc1cccc(F)c1)SCc1cccc(F)c1	.	-1	-13	.	.	.
O=C(CSC1=NCCN1)c1ccccc1	.	.	.	.	.	13
COCCn1c(C)cc(/C=C2/NC(=O)N(c3ccc(Cl)cc3)C2=O)c1C	.	7.1*	-8	.	.	.
COc1ccc2[nH]c(=O)c3c(c2c1)OC(C)(C)C=C3	57*	-2	2	-11	1.3	0
NC(=O)/N=C(\N)NC(=O)c1ccccc1	.	.	.	.	.	4
Nc1cc(S(N)(=O)=O)ccc1SSc1ccc(S(N)(=O)=O)cc1N	.	.	.	.	.	21
Cc1sc2ncnc(NCC(C)(C)N3CCOCC3)c2c1C	64*	0	26	-6	.	-1
CC(=O)N[C@@H]1CONC1=O	.	.	.	.	.	2
CCOc1ccc(N(CC(=O)NCc2ccccc2)S(=O)(=O)c2c(C)noc2C)cc1	12	-3	0	-4	1	4
Cc1ncc(COP(=O)(O)O)c(C)c1O	.	.	.	.	.	15
COc1ccc(O)c(C2=Nc3ccccc3N=C(c3cccs3)C2)c1	.	0	-4	.	.	.
Nc1ccc(-c2ccc(Nc3cc(S(=O)(=O)O)c(N)c4c3C(=O)c3ccccc3C4=O)cc2)c(S(=O)(=O)O)c1	.	.	.	.	.	94*
CCOC(=O)COc1ccc2ccccc2c1/C=C/[N+](=O)[O-]	.	2	26	.	.	.
C/C(N[O-])=C(\C)[N+]([O-])=[Co].CC(=N\[O-])/C(C)=N/[O-].C[CH-][C@@H](C)O.c1ccncc1	.	.	.	.	.	66*
N/C(CC/C(N)=N\O)=N\O	.	.	.	.	.	-12
CN(Cc1cc(C(C)(C)C)cc(Br)c1O)Cc1cc(C(C)(C)C)cc(Br)c1O	.	.	.	.	.	96*
CCCC(=O)Nc1nc(C)c(-c2csc(Nc3ccccc3OC)n2)s1	6	1	-21	-4	.	.
Cc1ccc(C(=O)CSc2nc3cccnc3n2C)cc1	8	-2	-8	-3	0.9	-7
Cc1cc(C(=O)Cn2ncc(Cl)c(Cl)c2=O)c(C)n1CC(F)(F)F	.	0	20	.	.	.
O=C(O)CCCC(=O)N1CCN(c2nc(-c3ccccc3)c3ccccc3n2)CC1	-6	-1	13	38*	1.1	-2
CC(=O)NC1=NN(C(C)=O)C(C)(CCS(=O)(=O)c2ccc(Br)cc2)S1 (centres undefined)	.	6.9*	-1	.	.	.
C[C@H]1C2=C3[C@@H](C[C@H]4C(=O)N(c5ccccc5)C(=O)[C@H]4[C@H]3[C@@]3(Cc4ccccc4)C(=NCCc4c[nH]c5ccccc45)OC(=O)N3C2=O)[C@H]2C(=O)N(c3ccccc3)C(=O)[C@H]21	.	.	.	.	1.2	.
SMILES	S1P2 antag	GALR2 agonist	GALR2 blocker	S1P2 agonist	MT1-MMP txn act	Smad3 inh
COc1ccc(N2CCn3c2nc2c3c(=O)n(CCc3ccccc3)c(=O)n2C)c(OC)c1	5	0	-1	-12	1.2	-8
N/C(=N\OC(=O)Oc1ccccc1)c1cccc([N+](=O)[O-])c1	.	-1	5	.	.	.
Nc1c(C(=O)NCCN2CCOCC2)c2nc3ccccc3nc2n1CCc1ccccc1	-4	8.6*	-20	29*	1	5
COc1ccccc1-c1ccc(NC2CCCC2)nn1	-15	-3	11	-8	2.1*	3
N=C(N)S[C@@H]1c2ccccc2-c2cc([N+](=O)[O-])ccc21	.	.	.	.	.	69*
COc1ccc(C(=O)Nc2sc3c(c2C(=O)NCc2ccco2)CCCC3)cc1OC	-3	-1	2	10	1.2	1
C=CCSc1nncn1/N=C/c1ccc(OC)cc1	11	-1	-2	-9	2*	12
CC(C)(C)CC(C)(C)c1cc(O)c(O)c(CN2CCCCC2)c1	.	.	.	.	.	93*
Nc1nsc2ccccc12	50*	-2	50*	-3	1	.
COc1ccc(Cl)c(Cn2c(NCc3ccco3)nc3c2c(=O)n(C)c(=O)n3C)c1	24	-3	-2	3	.	0
C[n+]1cccc(/C=C/c2ccc3cccc(O)c3n2)c1	.	.	.	.	.	40
C[N+](C)(C)c1nc(N)nc2c1ncn2[C@H]1O[C@@H](CO)[C@H](O)[C@H]1O	.	.	.	.	.	-2
C=CCC(Nc1ccccc1)C12C=CC(O1)C(C(=O)OC)=C2C(=O)OC (centres undefined)	65*	0	8	-3	1.2	2
NCCSCCc1ccccc1	.	.	.	.	.	4
COc1cccc(N2CCN(c3ncnc4c3[nH]c3ccccc34)CC2C)c1 (centres undefined)	.	0	21	.	0.9	.
NCCNC(=S)S	.	.	.	.	.	57*
CC1=C(CC[C@H](C)CO)O[C@@H]2C[C@@H]3[C@H]4CC[C@H]5C[C@@H](O)CC[C@]5(C)[C@@H]4CC(=O)[C@@]3(C)[C@H]12	.	.	.	.	.	99*
CC(=O)Nc1ccccc1O	.	-1	-9	.	1.2	0
O=C(O)C1CC=CCC1C(=O)N1CCN(c2nc(-c3ccccc3)c3ccccc3n2)CC1 (centres undefined)	-16	9	23	21*	1.3	6
CN(C)c1nc(N)nc(CSc2n[nH]c(-c3ccccc3)n2)n1	-30	-2	-1	31*	1	9
COCCCn1c(N)c(-c2nc3ccccc3n2C)c2nc3ccccc3nc21	30	-2	23	-10	0.9	21
COC(=O)C12CC3CC(C1)CC(n1cnc(Cl)n1)(C3)C2	-12	-1	3	-2	2.3*	5
COc1cc2c(cc1O)[C@@H](c1cc(O)c(O)c(OC)c1)[C@](O)(C(=O)O)[C@@H](CO)[C@@H]2O	.	.	.	.	.	0
CN(C)CCn1c(CO)nc2c1c(=O)n(C)c(=O)n2C	.	.	.	.	.	8
NS(=O)(=O)c1ccc(N=Nc2c[nH]c(=O)c(O)c2)cc1	.	.	.	.	.	78*
SMILES	S1P2 antag	GALR2 agonist	GALR2 blocker	S1P2 agonist	MT1-MMP txn act	Smad3 inh
CC1(C)O[C@@H]2O[C@H]([C@@H]3COC(C)(C)O3)[C@H](N)[C@@H]2O1	.	.	.	.	.	10
O=S1(=O)C=C(Sc2nnc(-c3ccccc3)o2)c2ccccc21	.	-3	88*	.	1.3	2
CCOc1ccc(/C=C/[N+](=O)[O-])c2ccccc12	2	-3	5	0	.	.
Cc1ccc(S(=O)(=O)c2ccc(C)cc2)cc1	-21	0	-9	-2	1.1	26
CCC1=C2CC[C@H]3C(=O)N(c4ccccc4)C(=O)[C@H]3[C@H]2[C@@]2(Cc3ccccc3)C(=O)N(CC(=O)OC)C(=O)N2C1=O	.	.	.	.	1.1	.
C(=N\Nc1nc(Nc2ccccc2)nc(N2CCOCC2)n1)/c1c[nH]c2ccccc12	47*	-2	13	-8	.	.
CCC(Sc1nc(C)cc(C)n1)C(=O)Nc1ccc(Cl)cn1 (centres undefined)	-33	-1	5	-3	2*	-1
COc1ccc(C(C)=O)cc1CSc1nc2ccccc2c(=O)n1-c1cccc(C)c1	.	-1	15	.	.	.

Screening data from PubChem BioAssay.
